High-throughput results from PubChem.
Shown are actives, neighbours in structure and some others; about 18% of the full set was active somewhere.
TDP1 cell CPT: DT40-hTDP1 cell growth loss with CPT; chicken DT40 Tdp1-/-;hTDP1 cells + 20 nM CPT, ATP luminescence, 48 h; Potency, µM (highest dose often 46.2 µM), inactives show at the highest dose activity change, negative = growth inhibition, hits mostly inhibitors; actives 12% (n = 420,000); AID 686979; further: nearly all actives have a fitted effect of over 55% in size
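Cell growth measured by CellTiter-Glo luminescence after a minimum 48 h, 37 C compound exposure with 20 nM CPT in Tdp1-knockout DT40 cells stably expressing hTDP1, seeded 400/well; qHTS titration format.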
TDP1 cell noCPT: qHTS for Inhibitors of human tyrosyl-DNA phosphodiesterase 1 (TDP1): qHTS in cells in absence of CPT. DT40 Tdp1-/- hTDP1 cells, no CPT, ATP luminescence, 48 h. Potency, µM (series often up to 46.2 µM), for the others: at the highest dose activity change, negative = growth inhibition, actives largely listed as inhibitors. actives 15% (n = 420,000). AID 686978, 2013; further: nearly all actives have a fitted effect of over 55% in size
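A cellular qHTS used chicken DT40 cells lacking endogenous Tdp1 but carrying stably transfected human TDP1. Compounds were applied without camptothecin, and cell growth kinetics were judged by ATP-dependent luminescence after ≥48 hr.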
PLK1 PBD block: inhibitors of human PLK1 polo-box domain binding. Plk1 PBD binding of FITC phosphopeptide, fluorescence polarization. Potency, µM, for inactives: max response, negative = inhibition, hits mostly inhibitors. actives 2.8% (n = 360,000). AID 720504; further: series mostly up to about 57 µM; nearly all actives have a fitted effect of over 65% in size
Target sequence (P53350 whole entry, looked up, the tested form may be a part): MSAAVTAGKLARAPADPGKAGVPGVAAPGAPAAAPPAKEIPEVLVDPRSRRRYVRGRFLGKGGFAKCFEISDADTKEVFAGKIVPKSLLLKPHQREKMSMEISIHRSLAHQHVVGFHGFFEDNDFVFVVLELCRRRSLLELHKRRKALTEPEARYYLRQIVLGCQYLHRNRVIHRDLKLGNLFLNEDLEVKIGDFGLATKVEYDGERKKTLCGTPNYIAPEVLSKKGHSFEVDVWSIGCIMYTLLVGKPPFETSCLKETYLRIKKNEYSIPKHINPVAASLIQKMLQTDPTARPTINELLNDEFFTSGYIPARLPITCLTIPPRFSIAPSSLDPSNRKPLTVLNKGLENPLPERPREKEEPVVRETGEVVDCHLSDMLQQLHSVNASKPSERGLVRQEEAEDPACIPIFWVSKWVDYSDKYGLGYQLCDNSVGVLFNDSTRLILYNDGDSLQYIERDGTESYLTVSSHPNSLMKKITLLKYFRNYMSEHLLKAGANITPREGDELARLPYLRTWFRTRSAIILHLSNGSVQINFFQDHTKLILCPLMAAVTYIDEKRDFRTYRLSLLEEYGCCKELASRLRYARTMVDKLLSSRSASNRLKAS
TDP1 block: inhibitors of human tyrosyl-DNA phosphodiesterase TDP1; recombinant TDP1, AlphaScreen DNA substrate cleavage; Potency, µM (highest dose often 130 µM), without a hit: top-dose activity change, negative = inhibition, actives largely listed as inhibitors; actives 0.28% (n = 350,000); further: nearly all actives have a fitted effect of over 40% in size
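Tdp1 1 nM final; 15 min RT w/ cpd; substrate 15 nM, 5 min; beads 10 ug/ml, 10 min; AlphaScreen read. Neg ctrl: no enzyme.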
GCN5L2 inh: inhibitors of human GCN5L2 histone acetyltransferase; Q92830; GCN5L2 HAT assay, ThioGlo1 CoA-SH fluorescence; Potency, µM (doses to about 58.9 µM), without a hit: at the highest dose activity change, negative = inhibition, actives largely listed as inhibitors; actives 0.21% (n = 390,000)
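GCN5L2 (20 nM) in 50mM HEPES pH 7.5, 0.1mM EDTA, 0.01% Tween-20 preincubated 15 min with compounds at room temperature. Reaction started with H3(1-25) 75uM, acetyl-CoA 70uM, ThioGlo1 50uM; CoA-thiol fluorescence (Ex340/Em540) read at 0 and 20 min.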
VDR inh: inhibitors of human vitamin D receptor | P11473 | VDR-SRC2-3 peptide fluorescence polarization, 2 h | Potency, µM, for inactives: max response, negative = inhibition, actives largely listed as inhibitors | actives 0.93% (n = 400,000) | AID 504847
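Signal is fluorescence polarization, reporting how far test compounds block the interaction of VDR with the SRC2-3 coregulator peptide after a 2 h room-temperature incubation.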
Starred values were filed as active, the others as inactive; ? = inconclusive; . = not tested or not shown; [ ] = dose if it differs, or a comment. The call rests on the fitted dose curve; in most records, active means well fitted curve in the direction sought with a large enough effect; inconclusive means small, poorly fitted or top-dose-only effect, or another doubt; inactive means no such curve, though single readings can be large; an effect the other way counts as inactive or inconclusive. On the % scale 0 is the no-effect control and ±100 the full control effect; potency means the concentration at half of the fitted maximal effect.

SMILES	TDP1 cell CPT	TDP1 cell noCPT	PLK1 PBD block	TDP1 block	GCN5L2 inh	VDR inh
COc1ccc(S(=O)(=O)Nc2ccccc2-c2nc3ccccc3[nH]c2=O)cc1	?	?	-5%	3%	-9%	-15%
CCNc1cc2n(c(=O)n1)CCc1cc(OC)c(OC)cc1-2	0%	-17%	0%	3%	-3%	-10%
O=C(C[C@H]1CC[C@H]2[C@@H](COC[C@@H](O)CN2S(=O)(=O)c2ccccc2)O1)N[C@@H]1CCN(Cc2ccccc2)C1	4%	-7%	-13%	.	.	.
O=C(COc1cc(Cl)c(Cl)cc1Cl)Nc1ccc([N+](=O)[O-])cc1Cl	?	?	2%	4%	7%	-9%
COc1ccc(N2CCN(CCCNC(=O)c3cnn(-c4ccc(C)cc4)c3-n3cccc3)CC2)cc1	5.8µM*	5.2µM*	.	6%	-3%	13%
O=C(NCc1cccs1)c1ccc([N+](=O)[O-])cc1Cl	-5%	-17%	-5%	-1%	11%	-2%
CCCNC(=O)c1ccccc1NC(=O)c1nsc2ccccc12	?	?	.	5%	-1%	8%
Cc1ccccc1NC(=O)c1ccc(F)c(S(=O)(=O)N(C)C2CCCCC2)c1	-48%	?	.	5%	-6%	10%
O=C(Nc1ccccc1)C1=C[C@@H](c2coc3ccccc3c2=O)C[C@@H](OCCCCO)O1	?	9.2µM*	-3%	3%	-6%	11%
COC(=O)c1ccccc1NC(=O)c1cccc(COc2ccccc2Cl)c1	9.2µM*	8.2µM*	5%	-11%	0%	-13%
CCOC(=O)CNc1nnc(SCC(=O)OCC)[nH]c1=O	-8%	?	?	0%	13%	40µM*
CC(=O)c1ccc(F)c(-c2cc(C)cc3c2OC(CNC(=O)c2csc(C)n2)C3)c1 (configuration not stated)	8%[9.04 µM]	21µM*	.	.	.	.
CCOC(=O)N1CCC(N2C(=O)c3ccccc3C2Nc2cc(C)cc(C)c2)CC1 (configuration not stated)	?	15µM*	-9%	4%	4%	-9%
O=S(=O)(Nc1ncccn1)c1ccccc1	?	16µM*	24µM*	2%	-5%	?
CC(NC(=O)Cn1ccsc1=N)C12CC3CC(CC(C3)C1)C2 (configuration not stated)	16µM*	23µM*	7.5µM*	5%	-2%	-21%
Cc1ccccc1-c1cc2nc(NCc3ccc4occc4c3)n(C)c(=O)c2s1	18µM*	?	-2%	.	.	.
Cn1cc(-c2nc3cnc(N4CCNCC4)nc3n(Cc3ccc(F)cc3)c2=O)c2ccccc21	5.2µM*	7.3µM*	.	.	-11%	49%
Cc1ccc(S(=O)(=O)N2CCCCC2)cc1C(=O)OC(C)C(=O)NCC1CCCCC1 (configuration not stated)	?	18µM*	-6%	.	-2%	13%
Cc1cccc(N(C(=O)c2ccco2)C(C(=O)NC2CCCC2)c2ccco2)c1C (configuration not stated)	-5%	-23%	-9%	11%	-5%	-3%
CCOc1ccc(CNC(=O)c2ccc(Sc3ccc(C)cc3)c(N)c2)cc1OC	?	?	.	5%	-10%	-3%
CC(=O)N1CCC[C@@]2(CCN(c3ncccn3)C2)C1	4%	-4%	.	.	-16%	-2%
Cc1ccc2nc(Cl)c(C3CC(c4ccco4)=NN3C(=O)CCCC(=O)O)cc2c1 (configuration not stated)	-9%	-20%	-28%	.	2%	24%
CC(C)c1nc2ccc(C(=O)NCc3ccc(F)cc3)cc2o1	-26%	?	.	3%	-5%	8%
COCC(C)NC(=O)c1cc2cccc([N+](=O)[O-])c2[nH]1 (configuration not stated)	18%	-2%	-12%	-2%	-14%	-3%
Cc1ccccc1S(=O)(=O)Nc1ncc(C(F)(F)F)cc1Cl	-6%	-24%	-16%	1%	2%	1%
SMILES	TDP1 cell CPT	TDP1 cell noCPT	PLK1 PBD block	TDP1 block	GCN5L2 inh	VDR inh
COc1ccc(NS(=O)(=O)c2cccc(C(=O)NCC(c3ccc(OC)cc3)N3CCCC3)c2)cc1 (configuration not stated)	13µM*	?	-6%	1%	-9%	-22%
CC(C)(C)C(=O)N1CCN(c2ccc(NC(=O)c3ccc([N+](=O)[O-])o3)cc2)CC1	2.6µM*	6.5µM*	-8%	5%	-4%	-12%
Cc1ccc(NS(=O)(=O)c2cnc(N)nc2)c(C)c1	4%	0%	.	7%	-1%	3%
Nc1cc(=O)[nH]c(=S)[nH]1	1%	-14%	.	.	.	.
CCN(CC)C(=O)C1=C(C)N(Cc2ccc(C(C)(C)C)cc2)C(=O)C(CC(=O)NC2CC2)C1 (configuration not stated)	-5%	-19%	0%	.	.	.
COc1ccc(OC)c(NC(=O)CN2CCCN(Cc3ccccc3Cl)S2(=O)=O)c1	?	23µM*	.	8%	6%	-4%
COc1ccc(S(=O)(=O)n2ccc(C(C)Oc3ccc(-c4ccccc4)c(F)c3)n2)cc1 (configuration not stated)	26µM*	18µM*	1%	-3%	-16%	0%
COc1cc(-c2cc(C(=O)Nc3c(Cl)cc(Cl)cc3Cl)c3ccccc3n2)cc(OC)c1OC	21µM*	18µM*	1%	0%	-23%	-27%
COc1ccc2[nH]c3c(c2c1)CCNC3(C)CCc1ccc(Cl)nc1 (configuration not stated)	?	-27%	?	.	-2%	?
CCCc1ccc(-c2cc(C(=O)NN3CCOCC3)c3ccccc3n2)cc1	?	0.46µM*	-2%	2%	2%	6%
C/C(=N/NC(N)=S)c1cc2ccc(O)cc2oc1=O	7%	4%	30%	6%	?	-13%
CCOc1ccccc1CNC(=O)c1ccc(NC(=O)N2CCSc3ncccc32)cc1	21µM*	15µM*	.	-8%	-4%	10%
COc1ccc(NC(=O)Cn2cnc3c(nc4n3CCCCC4)c2=O)c(OC)c1	-2%	-1%	.	4%	-12%	5%
O=C(COc1ccc(S(=O)(=O)N2CCOCC2)cc1)NCCc1ccc(Cl)cc1	?	18µM*	8%	.	.	.
O=C(c1ccc2nc(-c3ccccc3)c(-c3ccccc3)nc2c1)N1CCCCC1	?	16µM*	-14%	.	3%	-15%
CCCCN(C)c1c(C)nc2ccc(C(=O)N(C)CCN(C)C)cn12	1%	-2%	-10%	.	.	.
CN(Cc1ccco1)c1ncnc2ccc(-c3cccc(C#N)c3)cc12	23µM*	23µM*	.	-10%	-26%	?
